About 79,000 compounds went through this panel and 15% of them were active in at least one assay; those are over-represented in the sample as a whole. Rule as the data show it: active = growth inhibition above about 70%; inactive = the rest.
Legend:
[1] = NCI Yeast Anticancer Drug Screen. Data for the rad50 strain (AID 155);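 also: 0% = growth of vehicle-only cultures of the same strain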; details: S. cerevisiae rad50 strain growth inhibition; at 50.0 µM; hits give high values
Procedure, shortened: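 A DNA repair-deficient yeast mutant serves as the test organism; compound-induced growth inhibition is calculated against vehicle-treated cells.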

[2] = NCI Yeast Anticancer Drug Screen. Data for the mec2-1 strain (AID 157); details: S. cerevisiae mec2-1 strain, at 50.0 µM, hits give high values
Procedure, shortened: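 mec2-1 yeast strain, carrying an alteration in DNA damage repair or cell cycle control, was exposed to compounds; growth inhibition was measured relative to vehicle-treated controls.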

[3] = NCI Yeast Anticancer Drug Screen. Data for the sgs1 mgt1 strain (AID 161);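 also: 0% = growth of cultures given vehicle only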; details: S. cerevisiae sgs1 mgt1 strain, at 50.0 µM, hits give high values
Procedure, shortened: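 This yeast growth screen uses a strain with defined DNA-repair lesions; compound-treated growth is compared with vehicle-treated growth.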

[4] = NCI Yeast Anticancer Drug Screen. Data for the cln2 rad14 strain (AID 165);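 also: 0% = growth equal to vehicle treated cultures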; details: S. cerevisiae cln2 rad14 strain, at 50.0 µM, hits give high values
Procedure, shortened: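 Yeast carrying cln2 and rad14 alterations (cell cycle control and DNA damage repair) were exposed to compounds. Growth inhibition was measured against vehicle-treated controls.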

[5] = NCI Yeast Anticancer Drug Screen. Data for the bub3 strain (AID 167); details: S. cerevisiae bub3 mutant strain, at 50.0 µM, hits give high values
Procedure, shortened: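 Inhibition values come from growth of compound-treated mutant yeast normalised to vehicle-treated controls.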

[6] = NCI Yeast Anticancer Drug Screen. Data for the mlh1 rad18 strain (AID 175); details: S. cerevisiae mlh1 rad18 strain growth inhibition; at 50.0 µM; hits give high values
Procedure, shortened: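 Growth inhibition of the yeast strain was measured after compound exposure and expressed relative to vehicle-treated controls. The strain carries defined defects in DNA damage repair.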

Measured: growth inhibition

C=C1C(=O)O[C@@H]2C[C@]3(C)[C@@H](C[C@H]12)[C@](C)(O)CC[C@@H]3O
inactive: [1] 5.65% | [2] -10.1% | [3] 1.5% | [4] -37.5% | [5] 7.5% | [6] 0.3%

CN(C)c1ccc(N2C(=S)SC(=Nc3ccccc3)C2=Nc2ccccc2)cc1
inactive: [1] -6% | [2] -13.6% | [3] -10.8% | [4] 7.05% | [5] -1.5% | [6] 3.45%

Cc1c(C(=O)O)[nH]c(=O)[nH]c1=O
inactive: [1] 9.1% | [2] -20.4% | [3] 2.2% | [4] 11.5% | [5] -0.35% | [6] -12.1%

O=c1cc(-c2cccc3ccccc23)[nH]c2ncccc12
inactive: [1] -13.3% | [2] -10.7% | [3] -21.9% | [4] 13.9% | [5] -9.3% | [6] -29.5%

Fc1ccc(-c2nnc(-c3ccccc3)o2)cc1
inactive: [1] 21.4% | [2] 19.1% | [3] 25.2% | [4] 7.2% | [5] 31.4% | [6] 8.15%

CSC(c1ccc(Oc2ccccc2)cc1)=[N+]1CCCCC1
inactive: [1] 47.2% | [2] 13.2% | [3] 49.4% | [4] 23.2% | [5] 53.5% | [6] 23.7%

OCCCCCOCc1ccccc1
inactive: [1] 18.9% | [2] 3.6% | [3] 42.1% | [4] 42.8% | [5] -8.65% | [6] 23.3%

O=C(N/N=C/C=C/c1ccccc1)NNC(=O)c1cc([N+](=O)[O-])cc([N+](=O)[O-])c1
inactive: [1] 31% | [2] 10.8% | [3] 38.3% | [4] 13.8% | [5] 2.65% | [6] 24.2%

Cc1c(C)n(C)c(=S)n(C)c1=S
inactive: [1] 4.95% | [2] 4.15% | [3] 5.8% | [4] 31.6% | [5] 1.85% | [6] 8.65%

COc1cc(CN(c2ccccc2C(=O)O)S(=O)(=O)c2ccc(C)cc2)ccc1[N+](=O)[O-]
inactive: [1] 43.9% | [2] 2.65% | [3] 38.2% | [4] -19.6% | [5] -4.5% | [6] 35.6%

COC(=O)[CH2][Ge]([c]1ccccc1)[c]1ccccc1.COC(=O)[CH2][Ge]([c]1ccccc1)[c]1ccccc1
inactive: [1] 15.8% | [2] 9.15% | [3] 37.3% | [4] -5% | [5] -12.2% | [6] -8.3%

CC(=O)NCCSSCCCCS(=O)O
inactive: [1] -19.1% | [2] -20.1% | [3] 7.85% | [4] 11.3% | [5] 6.05% | [6] -5.35%

c1ccc(C2=NCCc3cc4c(cc32)OCO4)cc1
inactive: [1] 3.35% | [2] 0.7% | [3] 7.8% | [4] 10.1% | [5] 13.2% | [6] 9.4%

CCCCC1C(=O)N=C2C=CC=CN2C1=O (stereo not given)
inactive: [1] -2.15% | [2] -16.9% | [3] -5.75% | [4] 3.5% | [5] -24.2% | [6] -7.4%

CC(=O)Nc1c(C)cc(C)cc1[N+](=O)[O-]
inactive: [1] 8.05% | [2] 7.15% | [3] -12.9% | [4] 2.65% | [5] 6.4% | [6] 22.1%

N#CC(NCCc1ccccc1)c1ccccc1 (stereo not given)
inactive: [1] 2.45% | [2] -3.1% | [3] -32.8% | [4] -20.1% | [5] -56.7% | [6] -3.95%

CC(=O)Oc1ccc2c(c1)oc1c3ccc(OC(C)=O)cc3n(C)c(=O)c21
inactive: [1] -20.1% | [2] -44.8% | [3] -16% | [4] -4.3% | [5] -7.95% | [6] -23.4%

CC1=C(C(=O)NNC(=O)CC#N)CC(C(=O)NNC(=O)CC#N)=C(C)N1
inactive: [1] -27.7% | [2] -43.8% | [3] -20.8% | [4] -24.6% | [5] -27.4% | [6] -0.05%

NC(N)=N/N=C/c1c(-c2ccc(Cl)cc2)nc2n1CCS2
inactive: [1] -36.6% | [2] -51.6% | [3] -18% | [4] -10.9% | [5] -5.05% | [6] -25.2%

COC1(OC)CCCCCCCCC(OC)(OC)CCCCCCCC1
inactive: [1] 7.5% | [2] -18.4% | [3] -10.4% | [4] 13% | [5] 16.2% | [6] -8.2%

O=C(Nc1ccc2c(c1)C(O)c1ccccc1-2)C(F)(F)F (stereo not given)
inactive: [1] 11.4% | [2] -4.3% | [3] 18.9% | [4] 8.35% | [5] 6.85% | [6] 16.1%

O=S(=O)(NCCNS(=O)(=O)c1ccccc1)c1ccccc1
inactive: [1] -10.4% | [2] -13.8% | [3] 10.5% | [4] -44.5% | [5] 1.55% | [6] 4%

CCOC(=O)c1ccc(N(N=O)C(C)C)cc1
inactive: [1] 5.3% | [2] 5.15% | [3] 9.6% | [4] -16% | [5] 1.25% | [6] 5.15%

COC(=O)CCNC(=O)c1ccccc1
inactive: [1] 3.5% | [2] -1.6% | [3] -4.75% | [4] -5.75% | [5] 1.2% | [6] -3.25%

O=C(NNC(=O)C(Oc1ccccc1)c1ccccc1)C(Cl)Cl (stereo not given)
inactive: [1] -9.5% | [2] 4.55% | [3] 0.55% | [4] -2.45% | [5] 10.3% | [6] 5.9%

Cc1ccc(N=C2c3cc([N+](=O)[O-])ccc3-c3ccc([N+](=O)[O-])cc32)cc1
inactive: [1] 15.1% | [2] -10.1% | [3] 0.35% | [4] -18.1% | [5] -4% | [6] -2.25%

CCCCC(CC)COS(=O)(=O)O (stereo not given)
inactive: [1] -16.3% | [2] 2.25% | [3] -30.9% | [4] -42% | [5] -27% | [6] -42%

CC(COCc1ccccc1)NCc1ccccc1 (stereo not given)
inactive: [1] -7.35% | [2] -27.6% | [3] 9.3% | [4] -9.15% | [5] -3.35% | [6] 13.2%

c1ccc(Cc2ccc3ccccc3c2)cc1
inactive: [1] 35.3% | [2] 14.6% | [3] 11.8% | [4] -26.6% | [5] 12.2% | [6] 50.2%

Nc1ccc(S(=O)(=O)Nc2ccccn2)cc1
inactive: [1] -2.2% | [2] 8.55% | [3] -13.1% | [4] -41.4% | [5] -20.2% | [6] -17.4%

CCc1c([N+](=O)[O-])cc(C(C)(C)C)c(OC)c1[N+](=O)[O-]
inactive: [1] -9.05% | [2] -9.75% | [3] 0.6% | [4] -17.6% | [5] 20.2% | [6] -31.6%

CCN(CC)CC(C)=O
inactive: [1] -31% | [2] -58.3% | [3] -82.5% | [4] 14.8% | [5] -11.9% | [6] -6.1%

CCOC(=O)c1ncc(Cl)cc1NC(=O)CC(=O)Nc1cc(Cl)cnc1C(=O)OCC
inactive: [1] 59.8% | [2] -8% | [3] 32.5% | [4] -31.1% | [5] 1.1% | [6] 20.3%

COc1ccc(-c2nc(N)nc3c2CN(CCC(=O)O)C3=O)cc1
inactive: [1] 0.9% | [2] -18.2% | [3] 12% | [4] -8.6% | [5] 7.45% | [6] 3.9%

COC(=O)C1(CC(=O)c2ccc(N3CCN(c4ccc(C(=O)CC5(C(=O)OC)NC(=S)NC(=O)C5C#N)cc4)CC3)cc2)NC(=S)NC(=O)C1C#N (stereo not given)
inactive: [1] -19.5% | [2] -0.6% | [3] -21.4% | [4] 3.95% | [5] -18% | [6] -17.1%

CC(=O)c1ccc(C)c([N+](=O)[O-])c1
inactive: [1] -13.2% | [2] -5.65% | [3] -11.6% | [4] -48.1% | [5] -7.15% | [6] -0.6%

Cc1cc[n+](CC(=O)c2ccc(Br)cc2)cc1
inactive: [1] 22.8% | [2] 12.7% | [3] 18.4% | [4] 22.9% | [5] 4.35% | [6] 54.5%

CC(C)c1cccc(C(C)C)c1NC(=O)OC1CCCCC1
inactive: [1] -11.7% | [2] -22.8% | [3] 8.2% | [4] 20.2% | [5] -1.6% | [6] -2.85%

O=C(NCCNc1ccccc1)C12CC3CC(CC(C3)C1)C2
inactive: [1] -4.2% | [2] 1.35% | [3] -3.9% | [4] -2.4% | [5] 19.1% | [6] 9.5%

O=C(O)CC[C@H](NC(=O)c1ccc(-n2nc3ccc(O)cc3nc2=O)cc1)C(=O)O
inactive: [1] -6.65% | [2] -8.25% | [3] 11.9% | [4] 9.95% | [5] 33.8% | [6] 14.5%
